Active and inactive are the calls of the source.

Here are results for 7 compounds from PubChem BioAssay.

Assay [1] is described as follows: small molecules captured by biotinylated probe aFSTL3 – biochemical, small-molecule microarray, fluorescence 635/667, stem cell growth factor project, primary screen (AID 1064).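 Note: measures binding of the biotinylated anti-FSTL3 antibody to printed compounds.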 The settings on record: higher = more signal.
The nature of assay [2]: binders from COS7 lysate, DM2A8 probe, primary screen, torsin A project, cell lysate, small-molecule microarray, fluorescence 635/667 (AID 1065). The settings on record: higher = more signal, COS7 lysate expressing mutant human TOR1A.
The nature of assay [3]: small molecules captured by biotinylated probe aFGF2 – biochemical, small-molecule microarray, fluorescence 635/667, stem cell growth factor project, primary screen (AID 1067).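 Note: measures binding of biotinylated aFGF2 protein to printed compounds on slides; z-score merges feature fluorescence and signal-to-noise across triplicate slides.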 The conditions noted are these: higher = more signal.
Assay [4] can be described thus: small molecules captured by biotinylated probe aFGF10 – biochemical, small-molecule microarray, fluorescence 635/667, stem cell growth factor project, primary screen (AID 1071).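 Note: score merges 667 nm spot intensity and signal to noise from triplicate slides.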 The conditions noted are these: higher = more signal.
Assay [5] concerns the target Neurogenic locus notch homolog protein 2 (Homo sapiens) (UniProt Q04721). Briefly: small molecules binding Notch2 protein – biochemical, small-molecule microarray, 635 nm fluorescence, stem cell growth factors, primary screen (AID 1073). The conditions noted are these: higher = more signal.
Assay [6] addresses Pro-neuregulin-1, membrane-bound isoform (Homo sapiens) (UniProt Q02297). Briefly: small molecules binding neuregulin-1 protein – biochemical, small-molecule microarray, fluorescence 635/667, psychiatric disease protein project, primary screen (AID 1075).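 Note: score combines 667 nm spot fluorescence with signal to noise.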 The settings on record: NRG1 binding, 635 nm fluorescence, higher = more signal.
The subject of assay [7] is Neuregulin-1 EGF-like domain. Briefly: small molecules binding NRG1 EGF domain – biochemical, small-molecule microarray, 635 nm fluorescence, primary screen (AID 1081).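 Note: binding of the protein to compounds printed on small-molecule microarray slides.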 The settings on record: higher = more signal.
The nature of assay [8]: FRG1 expression reporter modulators in myotubes – cell-based, C2C12 myotubes, firefly/Renilla luciferase, luminescence, FRG1 inhibition for FSHD, primary screen (AID 1084). The settings on record: FRG1 promoter luciferase, higher = more signal, called active from +8 up or from −8 down.
Assay [9] in a line: small molecules captured by biotinylated probe aFST – biochemical, small-molecule microarray, fluorescence 635/667, stem cell growth factor project, primary screen (AID 1086).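 Note: score merges 667 nm fluorescence with signal-to-noise of each printed compound spot.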 The conditions noted are these: higher = more signal.
Assay [10] in a line: binders of probe aHhip on microarray, primary screen, stem cell growth factor project, biochemical, small-molecule microarray, fluorescence 635/667 (AID 1087).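 Note: score merges spot fluorescence at 667nm with spot signal to noise ratio.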 The conditions noted are these: higher = more signal.
Assay [11] relates to PRMT1 (protein arginine N-methyltransferase 1). Put plainly: small molecules binding arginine methyltransferase PRMT1 – biochemical, small-molecule microarray, 635 nm fluorescence, primary screen (AID 1088).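 Note: binding of Prmt1 protein to compounds spotted on small-molecule microarray slides.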 The conditions noted are these: higher = more signal.
Assay [12] is described as follows: growth effects on S. cerevisiae YJM789 – YJM789 clinical isolate, OD600, 24 h, basal, primary screen (AID 1089).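 Note: growth of clinical yeast isolate S. cerevisiae YJM 789 seeded 1000 cells per well; test concentration not given here.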 The conditions noted are these: higher = more signal, called active from +8 up or from −8 down.
Assay [13] can be described thus: S. pombe growth modifiers, basal conditions – strain 972, OD600, 24 h, no modulator, primary screen (AID 1090).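 Note: basal condition with compound alone and no growth modifier present; test concentration not given here.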 The conditions noted are these: S. pombe 972 growth, higher = more signal, called active from +8 up or from −8 down.
A short description of assay [14]: budding yeast growth modifiers under rapamycin – strain BY4716, OD600, 96 h, primary screen (AID 1091). Note: test concentration not given here. The settings on record: S. cerevisiae BY4716 + rapamycin, higher = more signal, called active from +8 up or from −8 down.
In assay [15] the target is Torsin-1A-interacting protein 2 (Homo sapiens) (UniProt Q8NFQ8). Briefly: small molecules binding lysate-expressed LULL1 – cell lysate, human LULL1 lysate, 635/667 nm fluorescence, primary screen (AID 1092).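 Note: probe is lysate of COS7 cells overexpressing human LULL1; score merges per-feature 667 nm fluorescence with signal-to-noise.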 The settings on record: small-molecule microarray, hLULL1 lysate binding, 635 nm fluorescence; higher = more signal.
Assay [16] can be described thus: optical density change of DRC41 E. coli – strain DRC41, OD650, 24 h, E. coli filamentation project, primary screen (AID 1093).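 Note: MC1000 strain lacking acrAB efflux and sulA so SOS filamentation is blocked; test concentration not given here.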 The conditions noted are these: E. coli DRC41 growth, higher = more signal, called active from +8 up or from −8 down.
Assay [17] in a line: probe aLefty2 binding to arrayed compounds – biochemical, biotinylated probe, 635/667 nm fluorescence, primary screen (AID 1094).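 Note: score merges spot fluorescence near 667 nm with spot signal-to-noise ratio.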 The settings on record: small-molecule microarray, higher = more signal.
Assay [18] has as its system Noggin (protein binding on small-molecule microarray). Briefly: small molecules binding Noggin protein – biochemical, 635/667 nm fluorescence, primary screen (AID 1095).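 Note: score merges 667 nm feature fluorescence with signal to noise over triplicate slides.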 The conditions noted are these: 635 nm fluorescence, higher = more signal.
Assay [19] has as its target Neurogenic locus notch homolog protein 3 (Homo sapiens) (UniProt Q9UM47). Put plainly: small molecules binding NOTCH3 protein – biochemical, 635/667 nm fluorescence, primary screen (AID 1096). The conditions noted are these: small-molecule microarray, 635 nm fluorescence, higher = more signal.
Assay [20] can be described thus: probe aEGFR binding to arrayed compounds – biochemical, biotinylated probe, 635/667 nm fluorescence, primary screen (AID 1097).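 Note: probe is a biotinylated anti-EGFR antibody binding compounds printed on slides; score combines fluorescence near 667 nm and signal to noise of each spot.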 The conditions noted are these: small-molecule microarray, higher = more signal.

Neurogenic locus notch homolog protein 3 (Homo sapiens), sequence (Q9UM47 whole entry, looked up): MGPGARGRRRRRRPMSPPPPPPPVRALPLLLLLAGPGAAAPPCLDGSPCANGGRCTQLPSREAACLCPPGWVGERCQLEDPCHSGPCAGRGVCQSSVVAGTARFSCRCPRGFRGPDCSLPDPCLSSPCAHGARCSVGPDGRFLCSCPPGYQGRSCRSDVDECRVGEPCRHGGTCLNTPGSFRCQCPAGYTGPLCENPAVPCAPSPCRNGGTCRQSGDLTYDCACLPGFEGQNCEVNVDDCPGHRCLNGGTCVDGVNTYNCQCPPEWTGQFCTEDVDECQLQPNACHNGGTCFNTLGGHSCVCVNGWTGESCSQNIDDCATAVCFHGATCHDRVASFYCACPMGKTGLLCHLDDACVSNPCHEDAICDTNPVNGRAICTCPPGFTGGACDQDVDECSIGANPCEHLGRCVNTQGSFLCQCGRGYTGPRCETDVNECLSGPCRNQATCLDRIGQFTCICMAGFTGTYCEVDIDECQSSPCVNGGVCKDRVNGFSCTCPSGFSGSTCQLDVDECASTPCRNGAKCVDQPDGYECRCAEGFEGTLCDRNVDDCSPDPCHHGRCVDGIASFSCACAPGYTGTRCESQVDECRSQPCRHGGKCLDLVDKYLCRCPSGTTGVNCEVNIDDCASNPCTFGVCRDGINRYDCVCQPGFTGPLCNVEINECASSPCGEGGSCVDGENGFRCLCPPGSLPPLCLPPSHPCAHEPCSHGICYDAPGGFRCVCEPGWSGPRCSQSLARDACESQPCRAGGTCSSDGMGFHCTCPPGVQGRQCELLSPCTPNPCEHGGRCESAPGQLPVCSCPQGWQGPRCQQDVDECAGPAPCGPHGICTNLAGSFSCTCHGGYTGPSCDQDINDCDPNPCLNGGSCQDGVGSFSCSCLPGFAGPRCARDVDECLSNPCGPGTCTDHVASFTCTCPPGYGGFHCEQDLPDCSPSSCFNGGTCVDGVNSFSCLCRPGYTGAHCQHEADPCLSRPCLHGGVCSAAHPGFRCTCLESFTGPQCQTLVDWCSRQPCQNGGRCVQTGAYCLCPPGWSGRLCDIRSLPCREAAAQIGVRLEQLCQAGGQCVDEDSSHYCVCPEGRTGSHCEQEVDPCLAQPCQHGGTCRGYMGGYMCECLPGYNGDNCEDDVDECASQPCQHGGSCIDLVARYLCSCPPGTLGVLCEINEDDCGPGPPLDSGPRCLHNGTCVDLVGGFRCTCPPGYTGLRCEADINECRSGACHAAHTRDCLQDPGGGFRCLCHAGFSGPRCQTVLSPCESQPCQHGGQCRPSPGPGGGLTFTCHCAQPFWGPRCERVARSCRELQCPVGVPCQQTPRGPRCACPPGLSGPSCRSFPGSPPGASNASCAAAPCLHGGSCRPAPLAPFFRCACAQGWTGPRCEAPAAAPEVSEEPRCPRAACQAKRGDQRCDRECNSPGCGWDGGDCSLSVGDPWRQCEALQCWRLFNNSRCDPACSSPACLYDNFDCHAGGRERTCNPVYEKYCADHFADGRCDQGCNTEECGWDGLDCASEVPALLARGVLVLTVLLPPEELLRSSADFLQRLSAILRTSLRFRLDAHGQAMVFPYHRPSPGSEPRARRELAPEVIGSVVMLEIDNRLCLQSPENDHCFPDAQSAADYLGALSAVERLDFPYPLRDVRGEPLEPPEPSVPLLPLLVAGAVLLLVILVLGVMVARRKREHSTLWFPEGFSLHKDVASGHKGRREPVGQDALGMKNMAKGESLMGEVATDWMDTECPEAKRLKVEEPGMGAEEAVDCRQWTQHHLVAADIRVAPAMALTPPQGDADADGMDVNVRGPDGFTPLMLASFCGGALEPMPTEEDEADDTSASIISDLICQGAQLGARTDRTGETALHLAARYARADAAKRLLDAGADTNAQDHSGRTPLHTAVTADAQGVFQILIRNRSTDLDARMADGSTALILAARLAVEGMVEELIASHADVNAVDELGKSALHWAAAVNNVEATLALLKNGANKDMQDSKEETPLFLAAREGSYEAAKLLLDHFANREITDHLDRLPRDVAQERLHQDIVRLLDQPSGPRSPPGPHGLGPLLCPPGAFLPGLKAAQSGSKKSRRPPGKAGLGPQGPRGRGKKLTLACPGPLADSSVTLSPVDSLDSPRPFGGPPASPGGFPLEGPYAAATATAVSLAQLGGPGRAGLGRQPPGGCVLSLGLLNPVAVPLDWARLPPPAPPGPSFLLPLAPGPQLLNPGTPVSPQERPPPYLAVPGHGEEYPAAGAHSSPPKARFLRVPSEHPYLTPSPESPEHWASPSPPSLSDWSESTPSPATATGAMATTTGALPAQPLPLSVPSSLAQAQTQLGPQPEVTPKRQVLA
Neurogenic locus notch homolog protein 2 (Homo sapiens), sequence (Q04721 whole entry, looked up, canonical isoform): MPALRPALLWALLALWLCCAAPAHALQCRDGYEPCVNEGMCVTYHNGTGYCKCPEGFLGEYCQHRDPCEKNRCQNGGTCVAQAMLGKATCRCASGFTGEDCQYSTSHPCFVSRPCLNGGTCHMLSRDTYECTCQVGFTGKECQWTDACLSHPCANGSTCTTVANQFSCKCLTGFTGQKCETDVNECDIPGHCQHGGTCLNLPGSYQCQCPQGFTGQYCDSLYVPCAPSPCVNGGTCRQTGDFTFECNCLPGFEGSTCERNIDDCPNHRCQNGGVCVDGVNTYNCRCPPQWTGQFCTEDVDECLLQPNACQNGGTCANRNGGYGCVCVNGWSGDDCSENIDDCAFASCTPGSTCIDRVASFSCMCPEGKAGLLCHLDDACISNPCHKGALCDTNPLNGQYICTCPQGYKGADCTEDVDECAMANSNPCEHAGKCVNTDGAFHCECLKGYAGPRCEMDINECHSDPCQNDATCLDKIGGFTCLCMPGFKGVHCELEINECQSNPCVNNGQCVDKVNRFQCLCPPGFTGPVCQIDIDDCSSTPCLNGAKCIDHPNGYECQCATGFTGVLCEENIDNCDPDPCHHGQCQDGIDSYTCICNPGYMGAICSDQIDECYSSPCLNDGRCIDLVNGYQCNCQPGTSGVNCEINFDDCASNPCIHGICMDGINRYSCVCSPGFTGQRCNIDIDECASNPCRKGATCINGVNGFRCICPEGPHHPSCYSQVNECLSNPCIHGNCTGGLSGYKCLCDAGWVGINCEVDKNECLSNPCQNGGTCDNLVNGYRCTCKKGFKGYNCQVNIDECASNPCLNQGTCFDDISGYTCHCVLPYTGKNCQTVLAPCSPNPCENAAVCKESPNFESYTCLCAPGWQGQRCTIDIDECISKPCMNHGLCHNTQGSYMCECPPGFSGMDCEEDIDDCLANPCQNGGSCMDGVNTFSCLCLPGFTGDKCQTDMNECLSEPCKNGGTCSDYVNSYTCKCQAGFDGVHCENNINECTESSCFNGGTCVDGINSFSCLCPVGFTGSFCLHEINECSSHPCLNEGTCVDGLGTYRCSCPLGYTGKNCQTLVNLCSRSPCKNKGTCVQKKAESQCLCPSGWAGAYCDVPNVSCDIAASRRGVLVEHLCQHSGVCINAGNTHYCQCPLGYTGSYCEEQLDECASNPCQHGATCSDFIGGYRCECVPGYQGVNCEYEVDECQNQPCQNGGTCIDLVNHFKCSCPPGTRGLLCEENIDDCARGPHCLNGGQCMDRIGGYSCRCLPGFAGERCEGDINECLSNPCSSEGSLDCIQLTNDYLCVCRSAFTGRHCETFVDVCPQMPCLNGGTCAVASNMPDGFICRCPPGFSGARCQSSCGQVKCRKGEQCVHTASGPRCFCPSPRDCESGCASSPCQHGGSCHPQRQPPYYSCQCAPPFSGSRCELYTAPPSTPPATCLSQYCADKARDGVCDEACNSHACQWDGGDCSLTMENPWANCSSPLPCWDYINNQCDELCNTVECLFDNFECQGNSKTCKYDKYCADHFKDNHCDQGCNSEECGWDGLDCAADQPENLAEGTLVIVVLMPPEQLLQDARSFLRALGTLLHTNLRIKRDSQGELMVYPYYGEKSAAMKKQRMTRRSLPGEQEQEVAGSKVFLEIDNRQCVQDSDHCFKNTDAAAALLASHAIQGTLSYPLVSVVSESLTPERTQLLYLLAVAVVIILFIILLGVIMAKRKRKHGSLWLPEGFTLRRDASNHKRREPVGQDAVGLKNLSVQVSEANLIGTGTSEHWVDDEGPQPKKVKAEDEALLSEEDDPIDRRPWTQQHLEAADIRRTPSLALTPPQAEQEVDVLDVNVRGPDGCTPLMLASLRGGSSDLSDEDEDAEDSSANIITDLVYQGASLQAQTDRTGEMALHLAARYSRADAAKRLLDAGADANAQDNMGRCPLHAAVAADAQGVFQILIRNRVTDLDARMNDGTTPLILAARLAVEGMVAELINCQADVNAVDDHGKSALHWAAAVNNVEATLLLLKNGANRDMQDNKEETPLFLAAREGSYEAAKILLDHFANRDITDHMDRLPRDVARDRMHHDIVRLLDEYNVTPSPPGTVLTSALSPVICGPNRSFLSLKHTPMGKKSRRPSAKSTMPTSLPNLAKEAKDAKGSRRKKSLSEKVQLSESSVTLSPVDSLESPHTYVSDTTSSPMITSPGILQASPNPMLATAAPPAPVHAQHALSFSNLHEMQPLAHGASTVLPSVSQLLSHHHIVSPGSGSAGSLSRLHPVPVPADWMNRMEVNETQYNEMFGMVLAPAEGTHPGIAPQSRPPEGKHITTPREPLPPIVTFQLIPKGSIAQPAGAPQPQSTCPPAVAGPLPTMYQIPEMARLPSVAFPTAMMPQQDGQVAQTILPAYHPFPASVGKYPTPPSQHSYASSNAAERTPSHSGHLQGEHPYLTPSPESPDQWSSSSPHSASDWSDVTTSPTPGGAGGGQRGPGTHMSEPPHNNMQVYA

`CC(C)(C)N1CC=CC23O[C@@H]4C=CCOC(=O)[C@@H]4[C@H]2C(=O)N(CCCCCO)[C@@H]3C1=O` (stereo not given in full): the composite z-score in assay [1] is 0.469; in assay [2] it was -0.555; in assay [3], -0.159; in assay [4] it was -0.335; in assay [5], -1.38; in assay [6], 0.978. For the same compound, the composite z-score was 1.33 in [7]; 0.411 in [9]; -0.339 in assay [10]; -0.396 in assay [11]; 0.735 in assay [15]; -0.215 in assay [17]. Besides, the composite z-score was -0.617 in assay [18], -0.374 in assay [19] and -0.224 in assay [20]. Further, the z-score in [8] is 0.952 (inactive); in assay [12] it was -0.256 (inactive); in [13], -0.0499 (inactive); in assay [14], -0.177 (inactive); in assay [16], 0.385 (inactive).
Regarding `COCCOC(=O)N1C(=O)[C@@]2(c3ccccc31)[C@H](c1ccc(O)cc1)N1[C@H](c3ccccc3)[C@H](c3ccccc3)OC(=O)[C@H]1[C@@H]2C(=O)N1CCc2cc(OC)c(OC)cc2C1`, the composite z-score in [1] amounted to 0.21; in [2], 0.0749; in assay [3] it was 0.0631; in assay [4], 0.691; in [5], 1.15; in assay [6] it was 1.08. Also, the composite z-score in assay [7] is 0.938; in assay [9], 1.05; in [10] it was -0.179; in assay [11] it was 1.54; in assay [15], 1.17; in [17] it was 0.0191. The composite z-score in assay [18] came out at 1.04; in assay [19] it was 1.06; in assay [20] it was 0.101. For the same compound, the z-score was -1.47 (inactive) in assay [8]; -1.36 (inactive) in [12]; 0.201 (inactive) in [13]; 1.3 (inactive) in assay [14]; -0.121 (inactive) in assay [16].
As for `COC(=O)[C@@]1(Cc2ccccc2)[C@H]2c3cc(C(=O)N4CCCC4)n(Cc4ccc(C)o4)c3C[C@H]2CN1C(=O)c1ccccc1`, the composite z-score in [1] is 0.385; in assay [2], 0.225; in [3] it was -0.162; in assay [4], 0.0426; in assay [5], 1.54; in [6] it was 1.37. For the same compound, the composite z-score was 0.476 in assay [7]; 0.935 in assay [9]; 0.259 in assay [10]; -0.179 in assay [11]; 2.6 in assay [15]; -0.0127 in [17]. In addition, the composite z-score in assay [18] was 0.231; in assay [19], 0.622; in assay [20], 0.0226. For the same compound, the z-score in assay [8] is 0.0318 (inactive); in assay [12], -0.619 (inactive); in assay [13], 0.122 (inactive); in [14], -0.564 (inactive); in [16], -0.564 (inactive).
Turning to `COc1cc(CO)ccc1OC(C)=O`, the composite z-score in assay [1] was -0.651; in assay [2] it was 0.336; in assay [3] it was -0.0279; in assay [4] it was 0.28; in [5], 0.382; in [6] it was 0.34. Also, the composite z-score in [7] was 0.707; in [9], 0.195; in assay [10] it was 0.122; in [11], 0.657; in assay [15], 0.0135; in assay [17] it was -0.332. Further, the composite z-score was 0.601 in [18], 0.317 in [19] and -0.112 in assay [20]. Besides, the z-score is -0.847 (inactive) in [8]; -2.07 (inactive) in assay [12]; -1.44 (inactive) in assay [13]; -0.377 (inactive) in assay [14]; 1.14 (inactive) in assay [16].
As for `CCOC(=O)C1=CC[C@@H](c2ccccc2Cl)N(S(=O)(=O)c2ccc(C)cc2)C1`, the composite z-score in assay [1] was 0.091; in [2], -0.507; in assay [3], 0.102; in [4], 0.435; in [5], 1.3; in assay [6] it was 1.31. The composite z-score in [7] was found to be 0.828; in assay [9], 0.802; in [10], 0.0373; in [11], 0.98; in [15], 2.24; in assay [17], 0.264. Besides, the composite z-score in [18] was -0.434; in assay [19], 1.04; in [20], -0.178. For the same compound, the z-score was -3 (inactive) in [8]; -2.37 (inactive) in [12]; 0.307 (inactive) in assay [13]; 0.661 (inactive) in assay [14]; -0.239 (inactive) in assay [16].
On to `Cc1c(NC(=O)CC#N)c(=O)n(-c2ccccc2)n1C`, for which the composite z-score was -0.436 in assay [1]; 0.114 in assay [2]; -0.0996 in assay [3]; 0.374 in assay [4]; 0.348 in [5]; 0.379 in [6]. For the same compound, the composite z-score in assay [7] was 0.483; in assay [9], 0.404; in assay [10], -0.498; in [11], 0.175; in assay [15], 1.16; in assay [17] it was -0.225. Besides, the results for the composite z-score in assay [18], in assay [19] and in [20] were 0.407, 0.66 and -0.0856, respectively. The z-score in [8] was 1.66 (inactive); in [12], -1.36 (inactive); in assay [13], -0.263 (inactive); in [14], -0.722 (inactive); in assay [16] it was -0.325 (inactive).
With `COc1ccc(C(O)C2C=CC3C(=O)NC(=O)C3N2Nc2ccccn2)cc1OCc1ccccc1` (stereo not given), the composite z-score in [1] was -0.202; in [2], -0.0593; in assay [3] it was -0.0226; in [4], 0.177; in [5], 1.27; in assay [6] it was 1.71. Besides, the composite z-score in assay [7] was 0.666; in [9], 0.216; in assay [10], 3.69; in [11], 0.301; in [15], 3.51; in assay [17] it was -0.0865. Further, the composite z-score is 0.15 in assay [18], -0.192 in assay [19] and 0.0357 in assay [20]. The z-score in assay [8] was 0.387 (inactive); in assay [12] it was 0.167 (inactive); in assay [13], 1.03 (inactive); in [14], -0.269 (inactive); in assay [16], -0.181 (inactive).
